From PubChem BioAssay
FXN GAA850 act: increases GAA850 frataxin promoter reporter activity; HEK293 lucGAA850 FXN promoter luciferase reporter, 24 h; percent of 10 µM SAHA response; activation, % at 6 µM; 360,000 tested, 0.56% active;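 active = activation above the average of all compounds screened plus 3 SD, cutoff fixed separately per campaign, cut at about 7.5% in these data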;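 note: 0% = DMSO wells and 100% = 10 µM SAHA wells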
MITF TRPM1 HTS: increases MITF-driven TRPM1 promoter luciferase signal; 300,000 tested, 0.75% active; SK-MEL-5 TRPM1-promoter luciferase, 24 h; % of positive control, neutral wells = 0; activation, % at 12.5 µM;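 active = mean activation of at least 80% with every replicate also reaching 80%; inconclusive = mean reaches 80% but some replicate falls short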;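 note: 0% = neutral control wells and 100% = parthenolide positive control wells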
esBAF inh: SWI/SNF esBAF complex inhibition; AID 602393; reporter increase, % at 12.5 µM; 350,000 tested, 2% active; mouse ES cells, Bmi1-luciferase knock-in reporter, 24 h; 100% = twice the neutral-well signal; in the data active = activation above about 40%; inconclusive = no clear call, values can overlap the other calls;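 note: 0% = median of the plate's neutral control wells and 100% = double that signal; a rise in the Bmi1 reporter signal indicates esBAF inhibition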
Wnt bcat act: Wnt/beta-catenin pathway activation; Wnt/beta-catenin reporter cell assay, activator, plate reader; activation, % at 9.35 µM; 300,000 tested, 1.2% active; AID 743398; in the data active = activation above about 30%, passing the limit was not always enough; inconclusive = no clear call, values can overlap the other calls;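 note: 0% = neutral control wells and 100% = positive control wells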
Starred values were filed as active, the others as inactive; u = inconclusive; x = no result shown. Shown are actives, neighbours in structure and some others; about 2.8% of the full set was active somewhere.

SMILES	FXN GAA850 act	MITF TRPM1 HTS	esBAF inh	Wnt bcat act
COc1ccccc1NC1=C(Cl)C(=O)N(c2ccccc2)C1=O	2	9	x	x
O=C1CCN(Cc2ccccc2)C=C1c1ccc(Cl)cc1	1	6	20	-2
Cc1occc1C(=O)Nc1ccc2c(c1)OCO2	1	79	x	x
O=C(N[C@@H]1CC[C@H](CCNS(=O)(=O)c2ccccc2)O[C@@H]1CO)c1cccnc1	x	x	5	x
CN1C(=O)c2cc(NC(=O)C3CC3)ccc2OC[C@@H]2O[C@@H](CC(=O)NC3CCC3)CC[C@@H]21	x	x	-4	x
CC(C)=CC(=O)Nc1ccc(OCc2ccccc2)cc1	5	64	50*	41*
Cc1ccc(C(=O)NC2CCCCC2)cc1	3	88*	12	17
CC(C)(C)C1CCc2c(sc3c2C(=O)NC(c2ccco2)N3)C1 (stereo unspecified)	4	95*	23	1
O=[N+]([O-])c1ccc(Cl)cc1Sc1nc2ccccc2o1	1	3	7	-15
CCC(C)NCC(=O)Nc1ccc(-c2nc3cc(NC(=O)CNC(C)CC)ccc3o2)cc1 (stereo unspecified)	1	x	-3	-2
Cc1ccc(CNC(=O)Nc2cccs2)cc1	6	37	54*	x
CCNC(=O)[C@H]1[C@H](CO)[C@H]2Cn3c(cccc3=O)[C@@H]1N2C(=O)C1CCC1	x	x	-2	x
COc1ccc(NC(=O)N(C)C[C@H]2Oc3ccc(NC(=O)CCN4CCOCC4)cc3CC(=O)N([C@H](C)CO)C[C@H]2C)cc1	x	x	-1	x
CC(=O)Nc1nc(-c2ccc3c(c2)CCO3)cs1	2	39	x	-2
COc1cccc(NC(=O)Nc2ccc3c(c2)C(=O)N(C)C[C@@H](OC)[C@H](C)CN(CCC(F)(F)F)[C@H](C)CO3)c1	x	x	10	x
CO[C@H]1CN(C)C(=O)c2cc(NC(=O)Nc3ccc4c(c3)OCO4)ccc2OC[C@@H](C)NC[C@H]1C	x	x	51*	x
C[C@@H]1CN([C@@H](C)CO)C(=O)c2cc(NC(=O)Nc3ccc(F)cc3)ccc2O[C@H]1CN(C)Cc1ccc(C(F)(F)F)cc1	x	x	3	x
Cc1[nH]n(-c2cccc(Cl)c2)c(=O)c1C=NCc1ccco1	5	105*	x	8
COc1ccc(C#Cc2cnc3c(c2)C(=O)N([C@@H](C)CO)C[C@H](C)[C@H](CN(C)C(=O)Nc2cccc(OC)c2)O3)cc1	x	x	0	x
CCN(CC)C(=O)CSc1ncnc2sc(-c3ccccc3)cc12	7	x	63*	x
C(=NN1CCCCCC1)c1ccccc1	-2	21	x	9
O=C(Nc1ccc2c(c1)CCC2)c1cccs1	6	66	x	55*
Cc1ccc(NC(=O)c2ccc(Cl)cc2Cl)cc1O	1	55	x	48*
c1ccc(Nc2nnc(-c3cccc4ccccc34)o2)cc1	2	x	x	38*
Cc1ccc(S(=O)(=O)Nc2ccc3c(c2)C(=O)N([C@H](C)CO)C[C@H](C)[C@H](CN(C)C(=O)Nc2ccc(F)cc2)O3)cc1	x	x	-2	x
SMILES	FXN GAA850 act	MITF TRPM1 HTS	esBAF inh	Wnt bcat act
CC(C)NC(=O)N(C)C[C@@H]1Oc2ncc(C#CC3(O)CCCC3)cc2C(=O)N([C@@H](C)CO)C[C@@H]1C	x	x	3	x
C[C@H](CO)N1C[C@H](C)[C@@H](CN(C)C(=O)C2CCOCC2)Oc2cc(C3=CCCCC3)ccc2S1(=O)=O	x	x	1	x
C(#Cc1ccc2c(c1)COc1c3ccccc3nn1-2)c1ccccc1	4	100*	63*	32*
O=C(c1cc(-c2ccc(Cl)cc2Cl)on1)N1CCCC1	-1	3	-49	-1
CCc1ccc(OCc2ccc(C(=O)NCc3ccccn3)o2)cc1	2	21	46*	x
O=C(c1cc(COc2ccc(F)cc2Cl)on1)N1C[C@H]2CC[C@H]1C2	5	78	43*	0
C[C@H](NC(=O)C[C@H]1C[C@H]2c3cc(NC(=O)C4CCC4)ccc3O[C@H]2[C@H](CO)O1)c1ccccc1	x	x	8	x
COc1ccc(NC(=O)Nc2ccc(F)c(Cl)c2)cc1	3	127*	x	45*
Cc1cc(C(=O)Nc2cccc3c2O[C@H](CN(C)S(=O)(=O)c2ccc(F)cc2)[C@H](C)CN([C@H](C)CO)C3=O)n(C)n1	x	x	-4	x
O=C(CCl)N1c2ccccc2Oc2ccc3ccccc3c21	5	-87	50*	8
CCOC(=O)c1c(C)[nH]c(C(C)=NNC(=O)c2cccs2)c1C	2	x	77*	61*
CC1CCN(C(=O)COC(=O)c2cc(Cl)c3c(c2)OCO3)CC1	1	64	31	32*
Cc1noc(C)c1NC(=O)Nc1cccc2c1O[C@@H](CN(C)C(=O)Nc1ccccc1)[C@H](C)CN([C@@H](C)CO)C2=O	x	x	2	x
CSc1nc(N)nc(SCC(=O)OC(C)C)c1C#N	6	x	4	17
O=C(Nc1ccc(OCc2ccccc2)cc1)c1ccccc1	4	50	x	-6
CC(=O)Nc1ccc(C(=O)Nc2ccc3c(c2)OCO3)cc1	1	x	-2	x
Cc1ccc(NC(=O)c2ccc(Nc3ccccc3F)nc2)cc1	3	41	x	38*
